Experimental findings from PubChem BioAssay (NCI) are described below.

Compounds without any hit were thinned out: in the full panel of roughly 83,000, 20% have a hit.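 Method: cells in 96-well plates; compound added at one concentration; 48 h incubation; percent growth measured; values under 10 scored active.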 A number with no mark means an inactive call. Active and inactive are the calls of the source.

The subject of this experiment is SK-MEL-2 melanoma. Description: NCI-60 one-dose screen, 48 h (100 = growth as untreated, 0 = no growth, -100 = all killed). The following applies: 10 µM unless noted.
Turning to `Cc1ccc(S(=O)(=O)c2nc(S(=O)(=O)c3ccc(C)cc3)c(Cl)s2)cc1`, the growth is 42.5%.

Turning to `CCCCSc1nc(Nc2ccc(C(C)=O)cc2)c(C#N)c(-c2ccc(OC)cc2)n1`, the growth was 114%. To `CCOC(=O)C1=C(N)N(c2ccccc2)C2=C(C(=O)CC(C)(C)C2)C1c1ccc([N+](=O)[O-])cc1` (stereo not drawn) belongs 97.2%. To `Cc1cccc(Nc2nc3ccccc3nc2/C=C/c2ccc(F)cc2)c1` belongs 98.3%; to `Cc1cccc(NC(=O)CN2CCN(c3ncnc4c3cnn4-c3ccccc3)CC2)c1`, 80.2%. To `Cn1cc(-c2cc3nc(-c4c[nH]c5ccc(Br)cc45)cc(N)n3n2)c2ccccc21` belongs -86.5% (active); to `C#CCOc1ccc(/C=N/Nc2nc(-c3cc4cc(OC)ccc4oc3=O)cs2)cc1OC`, 55.2%; to `CC1(C)CC[C@]2(C(=O)O)CC[C@]3(C)C(=CCC4[C@@]5(C)C[C@@H](O)[C@@H]6OC(c7ccc(F)cc7)OC[C@@]6(C)C5CC[C@]43C)C2C1` (stereo partly drawn), 18.1%. With `O=C(NN1C(=O)/C(=C/C=C/c2ccc([N+](=O)[O-])o2)SC1=S)c1cccc(O)c1`, the growth is -88.2% (active). To `Cc1ccc(C(=O)NN2C(=O)/C(=C/C=C/c3ccc([N+](=O)[O-])o3)SC2=S)cc1` belongs -89.8% (active); to `N/C(=N\c1nc2ccccc2s1)NC(=O)Nc1c(Cl)cccc1Cl`, 6% (active); to `O=C(CN1C(=O)/C(=C/c2ccccc2Cl)SC1=S)N1CCOCC1`, 103%. As for `CN(C)c1nc(NCCNS(=O)(=O)c2ccc(C3=Nc4c(N)nc(N)nc4NC(c4ccc(C(F)(F)F)cc4)C3)cc2)nc(Nc2ccc(F)cc2)n1` (stereo not drawn), the figure is -82% (active); as for `O=C(CSc1nc2ccccc2c(=O)[nH]1)NCCN1CCCCC1`, 92.5%. Turning to `Cn1cc(-c2nnc(N)nc2-c2c[nH]c3ccc(Br)cc23)c2cc(Br)cnc21`, the growth was 35.4%.

Consider `O=C(O)Cn1c(O)c(/C=C2/C=c3cc4c(cc3=NC2=O)OCCO4)sc1=S`, for which the growth was 117%. Take `N/C(=N\c1nc2ccccc2s1)NC(=O)Nc1ccc(Cl)cc1Cl`: the growth is -49.9% (active). As for `Cc1ccc(-c2nc(C#N)c(S(=O)(=O)N3CCN(S(=O)(=O)c4ccccc4)CC3)o2)cc1`, the figure is 48%; as for `COc1cccc(-c2nc(Nc3ccc(S(N)(=O)=O)cc3)c3ccccc3n2)c1`, 46.6%; as for `COc1ccc(/C=C/c2nc3ccccc3n3c(-c4ccc(Cl)cc4)nnc23)cc1`, 99.8%. To `CNS(=O)(=O)c1ccc(Nc2ccc(C(F)(F)F)cc2)c(-c2cn(C)cn2)c1` belongs 63.8%; to `CCS(=O)(=O)N1CCCC(C(=O)Nc2nc3ccc(NC(=O)c4ccc(F)c(OC)c4F)cc3s2)C1` (stereo not drawn), 61.1%; to `C#CCOc1cc(N(CC)CC)ccc1C(C(=O)NC(C)(C)C)N(C(=O)C1CCc2cc(F)ccc2O1)c1cc(C)cc(C)c1` (stereo not drawn), -14.6% (active). Turning to `C#CCOc1ccc(/C=N/Nc2nc(-c3ccc(Cl)cc3)cs2)cc1OC`, the growth was 38%. As for `O=C(COc1ccc2c(c1)CCCC(=O)N2)NCc1ccccc1`, the figure is 87.1%; as for `CN(C)c1nc(NCCNS(=O)(=O)c2ccc(C3=Nc4c(N)nc(N)nc4NC(c4ccccc4)C3)cc2)nc(Nc2ccc(F)cc2)n1` (stereo not drawn), 68.6%; as for `CC1(C)CC[C@]2(C(=O)O)CC[C@]3(C)C(=CCC4[C@@]5(C)C[C@@H](O)[C@@H]6OC(c7ccccc7F)OC[C@@]6(C)C5CC[C@]43C)C2C1` (stereo partly drawn), -14.8% (active). To `Cc1cccc(-c2nc(Nc3ccc(C)c(S(N)(=O)=O)c3)c3ccccc3n2)c1` belongs 52.2%; to `COC(=O)C[C@](O)(CCCC(C)(C)O)C(=O)O[C@H]1C(OC)=C[C@@]23CCCN2CCc2cc4c(cc2[C@@H]13)OCO4`, -40% (active). To `Cn1cc(-c2cc(N)n3nc(-c4cn(C)c5ccccc45)cc3n2)c2cc(Cl)ccc21` belongs -87.4% (active); to `CC1(C)CC[C@]2(C(=O)O)CC[C@]3(C)C(=CCC4[C@@]5(C)C[C@@H](O)[C@@H]6OC(c7ccco7)OC[C@@]6(C)C5CC[C@]43C)C2C1` (stereo partly drawn), -23.4% (active); to `Cn1cc(-c2cc3nc(-c4c[nH]c5ccc(Cl)cc45)cc(N)n3n2)c2ccccc21`, -89.8% (active).

On to `COc1ccc(Cc2nn(CC(=O)N/N=C/c3ccc(F)cc3)c(=O)c3c(C)noc23)cc1`, for which the growth is 70.5%. `COc1cc2nc(SCc3ccccc3)n(-c3ccc(Cl)cc3)c(=O)c2cc1OC`: the growth was 28.3%. Turning to `Cc1cccc(-c2nc(Nc3cccc(S(N)(=O)=O)c3)c3ccccc3n2)c1`, the growth was 66.6%. On to `COc1ccc2[nH]cc(-c3nnc(N)nc3-c3cn(C)c4ncc(Br)cc34)c2c1`, for which the growth was 61.1%.

In the case of `CCN(CC)c1ccc(/C=N/Nc2nc(-c3ccc(C)cc3)cs2)c(O)c1`, the growth was 79.7%. To `N/C(=N\c1nc2ccccc2s1)NC(=O)Nc1ccccc1Br` belongs -0.501% (active).
